Measured values published in the supplement of paper PMC7156485.

Key:
Details in all cases: concentration: 10 µM; 24 h
[1] = system: HCC1569; assay: cell number relative to DMSO (% of DMSO); higher = more cells (less growth inhibition / toxicity)
How it was run: (§1)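 HCC1569 and TDF cells (800 per well, 384-well plates, RPMI with 10% FBS) were treated with compounds at 10 µM for 24 h at 37 °C, in triplicate. Cells were fixed in 3.7% formaldehyde and stained with a rabbit anti-H1.0 antibody, an AlexaFluor 647 secondary and DAPI; six fields per well were imaged at ×10. H1.0 nuclear intensity or cell number is expressed as percent of the plate DMSO control, taking the median of replicates. HCC1569 values were smoothed for positional effects.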

[2] = system: TDF; assay: as above
How it was run: as §1

[3] = system: TDF; assay: H1.0 immunofluorescence intensity relative to DMSO (% of DMSO); higher = stronger H1.0 induction, active = 120 or more
How it was run: as §1

[4] = system: HCC1569; assay: H1.0 immunofluorescence intensity relative to DMSO (% of DMSO); higher = stronger H1.0 induction, active = 140 or more
How it was run: as §1
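For H1.0 immunofluorescence intensity relative to DMSO in this document: TDF is a line of transformed human dermal fibroblasts of mesenchymal origin.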
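For cell number relative to DMSO in this document: TDF denotes transformed human dermal fibroblasts of mesenchymal origin.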

Row | Compound | cell number [1] | cell number [2] | H1.0 immunofluorescence intensity [3] | H1.0 immunofluorescence intensity [4]
1 | CS(=O)(=O)O.O.Oc1ccc2c3c1OC1c4oc5ccccc5c4CC4(O)C(C2)N(CC2CC2)CCC314 (centres undefined) [Naltriben methanesulfonate hydrate] | 98.9 | 101 | 92.8 (inactive) | 119 (inactive)
2 | COc1cc(C(O)CN)ccc1O.Cl (racemic) | 102 | 111 | 92.5 (inactive) | 94.7 (inactive)
3 | COc1ccc(OC)c(C(O)C(C)N)c1.Cl (centres undefined) [Methoxamine hydrochloride] | 101 | 106 | 95.2 (inactive) | 94.3 (inactive)
4 | C=CCc1cc(OC)c2c(c1)OCO2 [Myristicin] | 104 | 103 | 104 (inactive) | 81.5 (inactive)
5 | CCCN1CCCC2Cc3nc(N)ncc3CC21.Cl.Cl (centres undefined) [Quinelorane dihydrochloride] | 99.7 | 113 | 95 (inactive) | 106 (inactive)
6 | O=C(NCCN1CCC2(CC1)C(=O)NCN2c1cccc(F)c1)c1ccc(F)c(F)c1 | 92.7 | 92.3 | 110 (inactive) | 107 (inactive)
7 | COc1ccc2[nH]cc(CCN)c2c1.Cl [O-Methylserotonin hydrochloride] | 96.9 | 97.6 | 89.1 (inactive) | 106 (inactive)
8 | CSC(=S)NCc1c[nH]c2ccccc12 [Brassinin] | 100 | 90.8 | 97.9 (inactive) | 99.7 (inactive)
9 | COc1ccc2[nH]c3c(c2c1)CCNC3 [6-Methoxy-1,2,3,4-tetrahydro-9H-pyrido[3,4b] indole] | 106 | 100 | 108 (inactive) | 108 (inactive)
10 | CC[NH+](CC)CC.Nc1ncnc2c1ncn2C1OC2COP([O-])(=S)OC2C1O (centres undefined) [Rp-cAMPS triethylamine] | 103 | 113 | 86 (inactive) | 88.3 (inactive)
11 | CN(C)C(=O)Oc1cc(OC(=O)N(C)C)cc(C(O)CNC(C)(C)C)c1.Cl (centres undefined) | 104 | 104 | 91.4 (inactive) | 101 (inactive)
